# Assay outcomes as filed in PubChem.
# TDP1 cell noCPT: qHTS for Inhibitors of human tyrosyl-DNA phosphodiesterase 1 (TDP1): qHTS in cells in absence of CPT; DT40 Tdp1-/- hTDP1 cells, no CPT, ATP luminescence, 48 h; Potency, µM (doses to about 46.2 µM), for inactives: top-dose activity change, negative = growth inhibition, actives largely listed as inhibitors; 420,000 tested, 15% active; further: on the % scale 0 is the no-effect control and ±100 the full control effect; nearly all actives have a fitted effect of over 55% in size
#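 Chicken DT40 Tdp1-/- cells stably complemented with human TDP1 were seeded at 400 cells/well with DMSO in place of 20 nM camptothecin. After compound pinning, cells grew at least 48 hr at 37 °C; viability read by CellTiter-Glo luminescence.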
# ATXN2 expr inh: Primary qHTS for Inhibitors of ATXN expression; 360,000 tested, 0.72% active; Potency, µM (doses to about 57 µM), for the others: at the highest dose activity change, negative = inhibition, hits mostly inhibitors; AID 1745845, 2022; HEK-293 ATXN2-luciferase reporter, luminescence, 24 h; further: on the % scale 0 is the no-effect control and ±100 the full control effect; nearly all actives have a fitted effect of over 55% in size
#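 qHTS (up to 57 uM final) was run with 24 h compound exposure of reporter cells at 37 °C. Each well was multiplexed: SteadyGlo luminescence measured ATXN2-luciferase expression after a fluorogenic Gly-Phe-AFC viability readout (25 uM final).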
# TGFb inhibitor: qHTS for Inhibitors of TGF-b; HepG2 CAGA-GFP TGF-b/SMAD3 reporter, GFP fluorescence, 18 h; TGF-beta stimulated, 500 pg/mL final; Potency, µM (highest dose often 46.1 µM), without a hit: at the top dose activity, negative = inhibition, hits mostly inhibitors; 410,000 tested, 1.2% active; AID 588855, 2011; further: on the % scale 0 is the no-effect control and ±100 the full control effect; nearly all actives have a fitted effect of over 65% in size
#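 Read-out: total well GFP (ex488/em500-530) summed from mean per-cell fluorescence. Cells: HEPG2 CAGA-GFP, 1% FBS DMEM, 18 h at 37 degrees C with 500 pg/mL final TGF-beta. Unstimulated wells served as the full-inhibition control; stimulated DMSO wells = 0%.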
# HepG2 viability: qHTS for Inhibitors of TGF-b: Cytotox Counterscreen. Potency, µM (doses to about 46.1 µM), for inactives: at the top dose activity change, negative = cytotoxicity, usual class: cytotoxic. HepG2 CAGA-GFP viability, ATP luminescence, 18 h. 410,000 tested, 0.76% active. AID 588856, 2011
#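 HepG2 CAGA-GFP cells (1000/well, DMEM with 1% FBS) received compound, then TGF-beta at 500 pg/mL final, and were incubated 18 hours at 37 degrees C. Viability was read by CellTiter-Glo luminescence. Media-only wells were set as complete cell-killing and DMSO as no toxicity.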
# DT40 TDP1 CPT: qHTS for Inhibitors of human tyrosyl-DNA phosphodiesterase 1 (TDP1): qHTS in cells in presence of CPT; chicken DT40 Tdp1-/-;hTDP1 cells + 20 nM CPT, ATP luminescence, 48 h; Potency, µM (top dose mostly 46.2 µM), inactives show at the highest dose activity change, negative = growth inhibition, hits mostly inhibitors; AID 686979, 2013; 420,000 tested, 12% active; further: on the % scale 0 is the no-effect control and ±100 the full control effect; nearly all actives have a fitted effect of over 55% in size
#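 Cell growth measured by CellTiter-Glo luminescence after a minimum 48 h, 37 C compound exposure with 20 nM CPT in Tdp1-knockout DT40 cells stably expressing hTDP1, seeded 400/well; qHTS titration format.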
# ATXN viability: Viability Counterscreen for Primary qHTS for Inhibitors of ATXN expression; S2 cells (HEK-293 line with an ATXN2-luciferase reporter) viability, CellTiter-Fluor protease fluorescence, 24 h; Potency, µM (doses to about 56.7 µM), usual class: cytotoxic; 400,000 tested, 0.49% active; AID 651635, 2014; further: nearly all actives have a fitted effect of over 40% in size
# The depositor's hits bear a star; i = inactive; ? = inconclusive; · = not tested or not shown; [ ] = remark or other dose. Most compounds without a hit are left out; they make up all but 17% or so of the library. The call rests on the fitted dose curve; in most records, active means well fitted curve in the direction sought with a large enough effect; inconclusive means small, poorly fitted or top-dose-only effect, or another doubt; inactive means no such curve, though single readings can be large; an effect the other way counts as inactive or inconclusive. Potency means the concentration at half of the fitted maximal effect.
SMILES,TDP1 cell noCPT,ATXN2 expr inh,TGFb inhibitor,HepG2 viability,DT40 TDP1 CPT,ATXN viability
Cc1ccccc1-c1cc2nc(OCC3CCCO3)n(C)c(=O)c2s1 (centres undefined),?,-7.8%,1.6%,-17.5%,?,i
COC(=O)c1c(NC(=O)c2cccc(S(=O)(=O)N3CCN(C)CC3)c2)sc(C)c1C,14.6µM*,-19.0%,15.9%,-21.6%,14.6µM*,i
O=C(COc1ccccc1F)N1N=C(c2cccs2)CC1c1ccco1 (centres undefined),?,-6.5%,18.1%,-2.7%,?,i
O=C(Nc1cccc(F)c1)N1CCCC2(CCN(C(=O)c3cccc(F)c3)CC2)C1,-15.3%,·,·,·,-1.8%,·
COc1ccc(Br)cc1S(=O)(=O)Nc1cc(-c2cn3ccccc3n2)ccc1C,13µM*,-1.8%,-13.1%,-35.1%,?,i
CCOc1ccc(C(=O)CC(C(=O)O)N2CCN(Cc3ccccc3)CC2)cc1 (centres undefined),3.66µM*,11.4%,-3.0%,-17.7%,20.6µM*,i
CCOC(=O)c1c(NC(=O)c2ccc(N3C(=O)[C@@H]4[C@H](C3=O)[C@H]3C=C[C@@H]4C3)cc2)sc2c1CCCC2,23.1µM*,·,-3.0%,-17.6%,-85.2%,i
COc1ccc(OC)c(NC(=O)C2(C)CCN2CCOc2ccccc2)c1 (centres undefined),?,-6.6%,3.0%,-15.4%,23.1µM*,i
COc1cc(-c2noc(CSc3nc(-c4ccccc4)cc(=O)[nH]3)n2)cc(OC)c1OC,-21.6%,·,0.0%,-16.3%,-7.8%,·
COc1cc(NC(=O)Cn2c(=O)n(-c3cccc(C)c3)c(=O)c3c(C)c(C)sc32)cc(OC)c1,-29.5%,-30.3%,-2.5%,-32.9%,20.6µM*,?
Cc1ccc(C(=O)N/C(=C/c2ccc(F)cc2)C(=O)NCc2ccncc2)cc1,3.8%,·,-0.5%,0.8%,13.0%,i
CCN(C[C@H]1N[C@@](Cc2ccccc2)(C(=O)OC)[C@H]2C(=O)N(C)C(=O)[C@@H]12)S(=O)(=O)c1ccc(OC)cc1,14.6µM*,-9.5%,2.2%,0.9%,14.6µM*,?
COc1ccccc1CN1C[C@@H]2C[C@@H](c3cccc(C)n3)N3CCC[C@@]23C1=O,-20.5%,-2.9%,0.5%,13.9%,14.7%,i
Cn1c(Cc2ccccc2)nnc1SCC(=O)NCCc1ccccc1,-15.5%,-12.3%,-11.3%,-0.1%,?,i
O=C1c2c(O)cccc2[C@H]([C@@H]2O[C@H](CO)[C@@H](O)[C@H](O)[C@H]2O)c2cc(CO)cc(O)c21,-0.4%,·,·,·,-18.4%,·
Cc1ccc(C)c(S(=O)(=O)N2CCCCC2CCNC(=O)C(=O)NCc2ccco2)c1 (centres undefined),8.2µM*,?,?,6.8%,16.4µM*,?
CC(=O)Nc1ccc2[nH]c(C)cc(=O)c2c1,-25.7%,0.5%,-4.2%,-7.8%,8.4%,i
CC1=CC2C(C(O)CC3(C)C2CC(C)C32OCOC23COCO3)C2(C)C/C(=C\O)C(=O)C=C12 (centres undefined),2.59µM*,?,5.62µM*,11.2µM*,1.64µM*,·
Cc1c(Cl)cccc1NC(=O)c1ccc2c(c1)nnn2C1CCCC1,2.59µM*,-2.2%,-20.8%,-32.4%,2.59µM*,i
CC(=O)c1ccc(OC(=O)/C=C/c2ccccc2)cc1,-18.4%,·,14.2%,10.2%,-0.3%,?
COc1cccc(CN2CCC2(C)C(=O)Nc2cccc3cccnc23)c1OC (centres undefined),18.4µM*,2.51µM*,11.2µM*,-56.9%,16.4µM*,?
